Screening data: PubChem, several laboratories
Hits are enriched below; roughly 4% of the tested compounds scored in any of these assays.
ADAM17 inh = ADAM17 inhibition, QFRET primary screen; P78536; recombinant ADAM17, EDANS/DABCYL FRET peptide cleavage; inhibition, % at 6.95 µM; actives 0.83% (n = 370,000); AID 720648;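 active = inhibition above the mean of compounds lying between control limits plus 3 SD, set per campaign, cut at about 8.5% in these data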;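 note: 0% = DMSO-only wells as the low control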
Target sequence (P78536 215-824 limits assumed): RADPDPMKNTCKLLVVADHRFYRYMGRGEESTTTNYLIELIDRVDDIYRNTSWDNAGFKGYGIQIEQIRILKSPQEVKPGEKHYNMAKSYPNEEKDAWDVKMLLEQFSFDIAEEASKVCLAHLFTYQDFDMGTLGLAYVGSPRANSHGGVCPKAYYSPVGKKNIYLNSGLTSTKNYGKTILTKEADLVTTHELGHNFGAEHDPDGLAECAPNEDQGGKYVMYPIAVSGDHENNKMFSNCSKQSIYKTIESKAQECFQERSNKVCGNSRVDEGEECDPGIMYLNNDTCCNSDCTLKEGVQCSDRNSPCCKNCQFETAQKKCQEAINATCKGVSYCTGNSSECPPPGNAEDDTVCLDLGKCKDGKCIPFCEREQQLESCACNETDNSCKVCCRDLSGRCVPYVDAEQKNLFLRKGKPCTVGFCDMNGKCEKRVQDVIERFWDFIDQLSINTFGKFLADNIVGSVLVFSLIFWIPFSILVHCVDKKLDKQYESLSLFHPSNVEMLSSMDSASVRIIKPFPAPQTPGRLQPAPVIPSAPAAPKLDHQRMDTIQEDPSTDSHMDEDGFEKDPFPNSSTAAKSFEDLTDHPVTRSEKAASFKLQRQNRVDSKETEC
aDG glyco act = increases alpha dystroglycan glycosylation; Pro5-aDG cells, alpha-DG glycosylation AlphaScreen (IIH6); 0% Pro5, 100% B10-LARGE cell signal; activation, % at 10 µM; actives 0.22% (n = 360,000); AID 624168;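 active = activation of at least 8% versus controls, or a plate z-score of at least 8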;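 note: Pro5 are CHO cells carrying HIG-tagged alpha-DG that lacks glycosylation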
ADAM10 inh = inhibitors of human ADAM10; recombinant ADAM10, EDANS/DABCYL FRET peptide cleavage, 3 h; AID 720582; actives 0.62% (n = 370,000); inhibition, % at 7 µM; O14672;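 active = inhibition above a per-campaign cutoff equal to the mean of compounds falling between control-based bounds plus 3 SD, cut at about 20% in these data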;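 note: 0% = DMSO wells while the 100% control is not disclosed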
GRIN3A LBD mod = NR3A (human) ligand-binding domain modulation | NR3A LBD differential scanning fluorimetry, Tm shift; 0% = protein alone, 100% = glycine-bound protein | Tm shift relative to glycine control, % at 25 µM | AID 1259313 | actives 2.5% (n = 340,000);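 active = melting temperature shift of at least 10% of the positive control shift, at one fixed dose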
FAS-TE inh = FAS thioesterase (human) inhibition | P49327 | AID 602261 | inhibition, % at 15 µM | actives 0.67% (n = 360,000) | recombinant FAS-TE, OMFH fluorogenic substrate, fluorescence endpoint;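 active = compounds whose normalised, plate-corrected inhibition of enzyme fluorescence in the single-dose primary screen is 50% or more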;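 note: 0% = DMSO with enzyme and 100% = substrate without enzyme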
FAS-TE inh conf = confirmation of human fatty acid synthase thioesterase inhibitors. inhibition, % at 15 µM. shares compounds with FAS-TE inh. recombinant FAS-TE, OMFH fluorogenic substrate, fluorescence. actives 45% (n = 2,300);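 active = compounds inhibiting the enzyme by at least 50% at 15 µM in any one of the replicates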;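 note: 0% = enzyme with DMSO only and 100% = wells lacking enzyme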
* marks the source's active call; other numbers are inactive results; . = not tested or not shown.

SMILES | ADAM17 inh | aDG glyco act | ADAM10 inh | GRIN3A LBD mod | FAS-TE inh | FAS-TE inh conf
O=S(=O)(c1ccc(=S)[nH]c1)N1CCOCC1 | -2 | 0 | -8 | 3 | -7 | .
Cc1cc(C)cc(-n2ncc3c2CCCC3NC(=O)C2CCC2)c1 (configuration not stated) | -2 | 0 | 3 | -6 | -1 | .
Cn1c(=O)c2c3c(sc2n2c(SCC(N)=O)nnc12)CC(C(C)(C)C)CC3 (configuration not stated) | -5 | -1 | -6 | -1 | 56* | 41
O=c1c(S(=O)(=O)c2ccc(Cl)cc2)cn(Cc2cccc(F)c2)c2ccc(F)cc12 | 0 | 0 | -7 | 0 | 70* | 32
CCOc1ccccc1Nc1nnc(SC(C)C(=O)Nc2nc(-c3ccccc3)cs2)s1 (configuration not stated) | -5 | 0 | 2 | 3 | 76* | 18
CCc1nc2ccc(C(=O)N3CCN(C(=O)c4ccco4)CC3)cn2c1N(C)C(=O)C1CCCCC1 | 6 | 0 | -8 | . | -9 | .
O=C(/C=C/c1cccc([N+](=O)[O-])c1)N1CCN(c2ccccc2F)CC1 | 2 | 2 | -1 | -3 | 56* | 42*
Cc1ccc2c(c1)[C@H]1[C@H](CO2)[C@H](c2ccccc2)[C@]2(C)C(=O)N(Cc3ccccc3)CC(=O)N12 | -5 | 0 | -2 | 4 | 20 | .
CC1(C(=O)Nc2ccc(Cl)c(Cl)c2)CCN1C(=O)CC1CCCC1 (configuration not stated) | 0 | 0 | 9 | . | 62* | 54*
CCCN1C(=O)/C(=C/c2ccc3c(c2)OCO3)NC1=S | 2 | 0 | 2 | -3 | 0 | .
O=C(CCN1C(=O)/C(=C/c2ccccc2Cl)SC1=S)Nc1ccccc1C(=O)O | -4 | 0 | -3 | 1 | 71* | 77*
Cn1c(=O)c2c(nc(CN3CCC(C(N)=O)CC3)n2Cc2ccccc2F)n(C)c1=O | -4 | 0 | 6 | -1 | 1 | .
CCOC(=O)CN(C)Cc1cn[nH]c1-c1ccc2cc(OC)ccc2c1 | 1 | 0 | 0 | 0 | 2 | .
O=C1CC(c2cccc([N+](=O)[O-])c2)c2c(ccc3ccccc23)N1 (configuration not stated) | 0 | 0 | -4 | -19 | 55* | 49*
CCOc1ccc(N(C(C)C(=O)NC(C)CC)S(C)(=O)=O)cc1 (configuration not stated) | -1 | 0 | 3 | -1 | -7 | .
O=C(CSc1nc2ccccc2c(=O)n1-c1ccc(F)cc1)Nc1cc(S(=O)(=O)N2CCOCC2)ccc1Cl | 3 | 0 | 7 | 0 | 78* | 21
CN1CCN(C(=O)c2cc3nc(-c4ccc(F)cc4)cc(C(F)(F)F)n3n2)CC1 | -3 | 1 | -8 | -1 | -6 | .
COc1cc(-c2nc(C(=O)NC3CCCCC3)cc3c2[nH]c2ccccc23)cc(OC)c1OC | -29 | 1 | -102 | -1 | 84* | 10
Cc1ccc(-c2nnc(SCC(=O)NN=Cc3c[nH]c4ccccc34)n2-c2ccccc2)cc1 | 6 | . | 14 | . | . | .
CC(=O)OCCCNc1cc(Sc2ccc(Cl)cc2)c2nonc2c1[N+](=O)[O-] | 3 | 0 | 2 | -3 | 62* | 25
CNC1(C(N)=O)CCNCC1 | -7 | 0 | 1 | -1 | -6 | .
CC1(C)CC2CC(C)(CN2S(=O)(=O)c2ccc(C(=O)Nc3ccc(Cl)c(S(=O)(=O)N4CCOCC4)c3)cc2)C1 (configuration not stated) | 2 | 0 | 1 | 1 | 80* | 13
Cc1cc(Cl)c(OCCOCCN2CCN(C)CC2)c(Br)c1 | -2 | 0 | -7 | 0 | -6 | .
COc1ccccc1CNC(=O)Nc1nc(C(N)C(C)C)cs1 (configuration not stated) | 1 | 0 | 0 | . | -10 | .
CCN1C(=O)[C@H]2[C@@H](c3ccc(C)cc3)N3C(=O)N(c4cccc(Cl)c4)C(=O)[C@@]3(CC(C)C)[C@H]2C1=O | 5 | 0 | 11 | -5 | 12 | .
CCOC(=O)c1ccc(N/C=C/C(=O)c2ccco2)cc1 | -4 | 0 | -16 | -2 | -6 | .
CCOc1ccccc1NC(=S)N1CCCc2ccccc21 | 1 | 0 | 12 | 0 | 0 | .
O=S(=O)(Nc1nnc(C2CCCCC2)s1)c1ccc(F)cc1 | 0 | 0 | -1 | 3 | 0 | .
